Screening results: PubChem, National Center for Advancing Translational Sciences (NCATS)
This is a sample that favours compounds with a hit; in the whole collection about 2.4% have one here.
Pol kappa inh-1: qHTS for Inhibitors of Polymerase Kappa | AID 588579, 2011 | Potency, µM (top dose mostly 107 µM), actives largely listed as inhibitors | 400,000 tested, 0.53% active | purified Pol kappa, fluorescent DNA synthesis assay, 10 min | DNA polymerase kappa (Homo sapiens), Q9UBT6
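Pol kappa 10 nM + cpd, 15 min RT; start w/ substrate 50 nM final; fluorescence kinetic read, 0 and 10 min. Neg ctrl: buffer, no enzyme.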
WRN helicase inh: qHTS for Inhibitors of WRN Helicase. Bifunctional 3'-5' exonuclease/ATP-dependent helicase WRN (Homo sapiens), Q14191. WRN helicase unwinding, fluorescent forked duplex, kinetic. Potency, µM (series often up to 114 µM), most hits filed as inhibitors. 360,000 tested, 0.46% active; note: nearly all actives have a fitted effect of over 55% in size
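Enzyme (20 nM final) and test compound sit together 15 min at room temperature before substrate addition. Substrate is a single-forked duplex oligonucleotide (100 nM) labelled with fluorophore and quencher, with 2 mM ATP; helicase unwinding raises red fluorescence, read kinetically.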
POLI inh: qHTS for Inhibitors of Polymerase Iota; Pol iota fluorescent replication assay, 10 min; Potency, µM (series often up to 115 µM), hits mostly inhibitors; 390,000 tested, 1% active; AID 588590, 2011
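Pol iota at 10 nM preincubated 15 min with compounds at room temperature; reaction started with fluorescent substrate, 50 nM final. Fluorescence read kinetically at 0 and 10 min; buffer-only wells as negative control.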
FEN1 inhibitor: qHTS Assay for the Inhibitors of Human Flap endonuclease 1 (FEN1). 390,000 tested, 0.35% active. P39748. Potency, µM (top dose mostly 114 µM), most hits filed as inhibitors. Recombinant FEN1 flap cleavage, fluorescence, 15 min; note: nearly all actives have a fitted effect of over 65% in size
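Steps: FEN1 (10 nM) dispensed; compound added by pin tool; 15 min at room temperature; substrate added to 50 nM final; reads at 0 min and 15 min; data normalized and fitted (four-parameter Hill).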
POLB inh: qHTS Assay for Inhibitors of DNA Polymerase Beta; 340,000 tested, 1.3% active; Pol beta primer extension/strand displacement, fluorescence kinetic; Potency, µM (top dose mostly 114 µM), actives largely listed as inhibitors; P06746
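Pol beta (10 nM) was preincubated with compound for 15 min at room temperature. The reaction was then started with 50 nM substrate and read immediately and after a further 10 min at room temperature.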
Pol eta inh-1: qHTS for Inhibitors of Polymerase Eta; DNA polymerase eta (Homo sapiens), Q9Y253; recombinant Pol eta, fluorescent DNA replication assay; Potency, µM (highest dose often 114 µM), most hits filed as inhibitors; 390,000 tested, 1.2% active; AID 588591, 2011
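Pol eta at 10 nM preincubated with compounds 15 min at room temperature; reaction started with fluorescent substrate (50 nM final) and read kinetically at 0 and 10 min.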
Pol kappa inh-2: qHTS for Inhibitors of Polymerase Kappa: Confirmatory Assay for Cherry-picked Compounds. purified Pol-kappa, fluorescent strand-displacement substrate. 920 tested, 76% active. Potency, µM, usual class: inhibitors. AID 720501, 2013. shares compounds with Pol eta inh-1
Pol eta inh-2: qHTS for Inhibitors of Polymerase Eta: Confirmatory Assay for Cherry-picked Compounds | shares compounds with Pol eta inh-1 | Pol eta primer extension, TAMRA/BHQ fluorescence, 10 min | Potency, µM, actives largely listed as inhibitors | 2,600 tested, 64% active | AID 720502, 2013
Large screens that a line does not name were inactive (follow-up assays come after a bar, where shown). Calls come from the whole dose curve; as a rule, active = well fitted curve in the direction sought with a large enough effect; inconclusive = small, poorly fitted or top-dose-only effect, or another doubt; inactive = no such curve, though single readings can be large; an effect the other way counts as inactive or inconclusive.

COc1ccc(OC)c(/C=N/Nc2nncn2/N=C/c2cc(OC)ccc2OC)c1	POLI inh inconclusive, FEN1 inhibitor inconclusive, POLB inh inconclusive, Pol eta inh-1 inconclusive | Pol eta inh-2 30
CN(CCCN(Cc1ccc(Cl)cc1)c1ccc(Br)cn1)C(=S)NCCCc1cnc[nH]1	POLI inh inconclusive (no result: WRN helicase inh, POLB inh, Pol eta inh-1)
CCCCCn1c(=O)c2c(nc3n2CCN3c2ccc(Br)cc2)n(C)c1=O	POLB inh inconclusive (no result: WRN helicase inh)
CCOc1ccc(CCNC(=O)CCCn2nc(C)c3sc4ccccc4c3c2=O)cc1	none (no result: WRN helicase inh)
S=c1[nH]nc(-c2cc(-c3ccco3)[nH]n2)n1-c1ccccc1Cl	Pol kappa inh-1 inconclusive, WRN helicase inh 50µM, POLI inh inconclusive, FEN1 inhibitor inconclusive, POLB inh inconclusive, Pol eta inh-1 32µM | Pol eta inh-2 inconclusive
CC(=O)Oc1ccc(C(=O)Nc2cccc(C(=O)c3cccc(NC(=O)c4ccc(OC(C)=O)cc4)c3)c2)cc1	Pol kappa inh-1 inconclusive, WRN helicase inh inconclusive, POLI inh 7.9µM, FEN1 inhibitor inconclusive, POLB inh 13µM, Pol eta inh-1 3.2µM | Pol eta inh-2 54
CC(C)(C)n1ncc2c(=O)n(Cc3ccc(-c4ccccc4C#N)cc3)cnc21	none (no result: WRN helicase inh, POLB inh, Pol eta inh-1)
CCCCOC(=O)c1c(C)oc2c1cc(NS(=O)(=O)c1cc(OC)ccc1OC)c1ccccc12	none (no result: WRN helicase inh)
NC(=O)C(CC(=O)O)NC(=O)[C@@H]1CCOc2c(I)cc([N+](=O)[O-])cc2C(=O)N[C@@H](CO)C(=O)N[C@@H](Cc2ccc(O)cc2)C(=O)N1 (stereo partly specified)	Pol kappa inh-1 35.5µM, POLI inh inconclusive, FEN1 inhibitor inconclusive, Pol eta inh-1 20µM | Pol eta inh-2 30.1
CN(C)c1ccc(C=NC2CCc3ccccc32)cc1 (stereo unspecified)	none (no result: WRN helicase inh, POLB inh, Pol eta inh-1)
Oc1ccc(N2CCN(C(c3ccc(Cl)cc3)c3nnnn3Cc3ccc(F)cc3)CC2)cc1 (stereo unspecified)	none (no result: WRN helicase inh, POLB inh, Pol eta inh-1)
Cc1cc(=O)oc2cc(OCC(=O)N3c4ccccc4NC(=O)C3(C)C)ccc12	Pol kappa inh-1 inconclusive, POLI inh 39.8µM, Pol eta inh-1 56.2µM (no result: POLB inh) | Pol eta inh-2 inconclusive
Cc1cc(C)n(Cc2ccc(C(=O)O)cc2)n1	none
CC(C)Sc1ncc(Cl)c(C(=O)N(Cc2ccc(N(C)C)cc2)C2CCS(=O)(=O)C2)n1 (stereo unspecified)	POLI inh inconclusive, POLB inh inconclusive, Pol eta inh-1 79.4µM (no result: WRN helicase inh) | Pol kappa inh-2 inconclusive | Pol eta inh-2 inconclusive
O=C(NCc1ccco1)c1c[nH]c2ccc(S(=O)(=O)Nc3ccc(F)cc3F)cc2c1=O	POLI inh inconclusive, POLB inh inconclusive, Pol eta inh-1 50µM (no result: WRN helicase inh) | Pol kappa inh-2 inconclusive
O=C(C[n+]1cccc(Br)c1)c1cc(Cl)ccc1Cl	POLI inh inconclusive (no result: WRN helicase inh, POLB inh, Pol eta inh-1)
COC(=O)/C=C1\SC(=NC(=O)c2ccc(-c3ccccc3)cc2)NC1=O	POLI inh inconclusive, Pol eta inh-1 50µM (no result: POLB inh) | Pol eta inh-2 inconclusive
Cc1nc(N)sc1-c1csc(Nc2cccc(C(=O)O)c2)n1	Pol kappa inh-1 25µM, POLI inh 11µM, FEN1 inhibitor inconclusive, POLB inh inconclusive, Pol eta inh-1 40µM | Pol kappa inh-2 12 | Pol eta inh-2 48
CC(=O)NS(=O)(=O)c1ccc(NC(=O)/C=C/c2ccc(C)o2)cc1	Pol kappa inh-1 inconclusive, POLI inh inconclusive, Pol eta inh-1 22µM | Pol eta inh-2 43
COc1ccc(C(CCN2CCCCC2)c2c(OC)cc(OC)c3c(-c4ccccc4)cc(=O)oc23)cc1 (stereo unspecified)	none
CC(C)(C)n1ncc2c(=O)n(Cc3cccc(OC(F)(F)F)c3)cnc21	none (no result: WRN helicase inh, POLB inh, Pol eta inh-1)
CC1=C(C)CC(C(=O)NC2CCCC2)C(C(=O)O)C1 (stereo unspecified)	none
C=CCOc1ccccc1/C=c1\sc2nc(=O)c(C)nn2c1=O	Pol kappa inh-1 50.1µM, WRN helicase inh inconclusive, POLI inh 10µM, POLB inh 25.1µM, Pol eta inh-1 28.2µM | Pol kappa inh-2 37.7 | Pol eta inh-2 21.3
CC(SCc1cc(=O)n2c([nH]c3ccccc32)c1C#N)C(=O)O (stereo unspecified)	Pol kappa inh-1 inconclusive, WRN helicase inh inconclusive, POLI inh inconclusive, Pol eta inh-1 inconclusive | Pol eta inh-2 inconclusive
COc1cccc(CCc2ccccc2OCC(CN(C)C)OC(=O)CCC(=O)O)c1 (stereo unspecified)	POLI inh inconclusive (no result: WRN helicase inh, POLB inh, Pol eta inh-1)
COc1ccc(S(=O)(=O)NC(C)C(=O)NCc2ccncc2)cc1C (stereo unspecified)	none
Cc1ccc2cc(CN(Cc3ccco3)Cc3nnnn3Cc3ccco3)c(=O)[nH]c2c1	none (no result: WRN helicase inh, POLB inh, Pol eta inh-1)
O=C(COC(=O)CCC(=O)c1ccc(Cl)cc1)NCc1ccco1	Pol kappa inh-1 inconclusive, WRN helicase inh inconclusive, POLI inh 45µM, POLB inh 35µM, Pol eta inh-1 25µM | Pol eta inh-2 76
COC(=O)C(NS(=O)(=O)CCl)C(C)C (stereo unspecified)	none (no result: WRN helicase inh, POLB inh, Pol eta inh-1)
O=C(O)c1cccc(NC(=S)NC(NC(=O)c2ccccc2[N+](=O)[O-])C(Cl)(Cl)Cl)c1 (stereo unspecified)	none
Cc1nc2ccccc2n2c(O)c(CC(=O)O)cc12	Pol kappa inh-1 inconclusive, WRN helicase inh inconclusive, POLI inh inconclusive, FEN1 inhibitor inconclusive, POLB inh inconclusive, Pol eta inh-1 79.4µM | Pol kappa inh-2 67 | Pol eta inh-2 inconclusive
O=C(Nc1ccccc1-c1ccccc1)c1ccccc1	none
O=C1/C(=C/c2ccc(C(=O)O)cc2)CCC/C1=C\c1ccc(C(=O)O)cc1	POLI inh inconclusive, Pol eta inh-1 8.91µM | Pol eta inh-2 30.1
